The whole screen tested about 66,000 compounds, of which about 960 (1.5%) showed an effect of 50% or more. The entries come from a sample that favours strong results as a whole.

The subject of the experiment is Trypanosoma brucei. Put plainly: Trypanosoma brucei 72 hour study. Format: functional, organism-based. Also noted: scale not given: in the data most compounds retested in dose-response had high values.

As to `Cn1cc(C2CCCN2Cc2csc(C(C)(C)C)n2)cn1` (stereo not given), the “Percent Effect” value (30 µM, 30.03 µM) is 87.76%.

Take `CC(C)c1nc(CN2CCCC2c2cnn(C)c2)cs1` (stereo not given): the “Percent Effect” value (10 µM) was -7.544%. As to `COCCn1c(=O)n(C)c(=O)c2ccc(C3CCN(C(C)=O)CC3)nc21`, the “Percent Effect” value (30.3 µM, […]) was found to be 24.28%. Still for that read-out and setting: the result for `Cl.OC[C@H]1CC[C@]2(CC1)CN(Cc1ccsc1)Cc1ccccc1O2` reads 39.16%. For `CC(C)c1nccc(CN2CCCC(O)(CN3CCCC3)C2)n1` (stereo not given), for the setting “30 µM, 30.03 µM”, the “Percent Effect” value amounted to 17.13%. On the same count and under the same terms, then `CC(C)c1nccc(CN2CCC(O)(CN3CCCCC3)C2)n1` (stereo not given), with 67.93%; and `CC(C)c1nccc(CN2CCCC(O)(CN(C)C)C2)n1` (stereo not given), with -2.317%. In the case of `CCCSc1ncc(CN(C)CCN2CCCCC2)cn1.O=C(O)CC(O)(CC(=O)O)C(=O)O`, under “30.3 µM, […]”, the “Percent Effect” value is recorded as 2.471%.

With `Cc1cccc(Nc2cc(C3CCCN(CC(N)=O)C3)ccn2)n1.O=CO.O=CO` (stereo not given), under “30.3 µM, […]”, the “Percent Effect” value is given as -0.9423%. For the molecule `Cc1ccccc1N1CCCN(CC2(O)CCCNC2)CC1` (stereo not given), the “Percent Effect” value (30 µM, 30.03 µM) turned out to be 24.63%. Take `Cc1ccc(C)c(N2CCN(CC3(O)CCNC3)CC2)c1` (stereo not given): under “30 µM, 30.03 µM”, the “Percent Effect” value amounted to 106.8%. Still for that read-out and setting: then `CCOc1ccccc1N1CCN(CC2(O)CCCNC2)CC1` (stereo not given), with -24.1%. Take `Cn1cccc1C(=O)N1CCC2(CC1)CN(c1ccsc1)C(=O)CO2`: the “Percent Effect” value (30.3 µM, […]) is recorded as -133.6%. For `COc1ccc(CN2CCO[C@H]3[C@H](OCCN4CCCC4)CC[C@@H]32)cc1.O=C(O)C(F)(F)F.O=C(O)C(F)(F)F`, the “Percent Effect” value (30.3 µM, […]) is -2.76%. Same read-out and setting: then `Cc1ncc(CN2CCc3c(nc(-c4ccccn4)[nH]c3=O)C2)n1C`, with 9.769%. With `Cc1nn(C)cc1CN1CCc2c(nc(-c3ccccn3)[nH]c2=O)C1`, the “Percent Effect” value (30.3 µM, […]) was found to be 3.808%.

On to `Cn1cccc1CN1CCc2c(nc(-c3ccccn3)[nH]c2=O)C1`, for which, under “30.3 µM, […]”, the “Percent Effect” value worked out at 100.6%. On the same count and under the same terms, then `O=c1[nH]c(-c2ccccn2)nc2c1CCN(Cc1cccc(O)c1)C2`, with -1.061%; and `COc1ccc(CN2CCc3c(nc(-c4ccccn4)[nH]c3=O)C2)cc1`, with 100.8%; and `O=c1[nH]c(-c2ccccn2)nc2c1CCN(S(=O)(=O)N1CCCC1)C2`, with 16.13%. Still for that read-out and setting: then `COc1ccccc1CN1CCc2c(nc(-c3ccccn3)[nH]c2=O)C1`, with 100.6%.

For `Cn1cc(CN2CCc3c(nc(-c4ccccn4)[nH]c3=O)C2)cn1`, the “Percent Effect” value (30 µM, 30.03 µM) was found to be 19.69%.

With `CCn1ncc(CN2CCc3c(nc(-c4cccnc4)[nH]c3=O)C2)c1C`, where the note is “30 µM, 30.03 µM”, the “Percent Effect” value turned out to be 24.52%. For `CCN(CC)CC1CN(CCc2ccccc2)Cc2nccn2C1.O=C(O)C(F)(F)F.O=C(O)C(F)(F)F` (stereo not given), the “Percent Effect” value (30 µM, 30.03 µM) is on record as -28.98%. Take `CC(C)c1nn(C)c(N(C)C)c1CNCCC(=O)NC1CCCCC1`: the “Percent Effect” value (30.3 µM, […]) is -9.322%. With `Cc1cccc(CN2C(=O)CCC23CCN(Cc2cccn2C)CC3)n1.O=C(O)C(F)(F)F.O=C(O)C(F)(F)F`, the “Percent Effect” value (30.3 µM, […]) is -13.68%.

With `Cl.O=C(CCC1CCCC1)NCCn1nc(C2CCNC2)c2cccnc21` (stereo not given), the “Percent Effect” value (30 µM, 30.03 µM) is 11.21%. In the case of `CN(C)c1ncc(-c2ccc(C(N)=O)cc2)c(C2CCNC2)n1.Cl` (stereo not given), the “Percent Effect” value (30.3 µM, […]) turned out to be 3.717%.

For the molecule `C[C@@H]1CN(C2CCCCC2)CC[C@@]1(O)C1CCOCC1`, the “Percent Effect” value (30 µM, 30.03 µM) is recorded as -20.03%.

As to `c1cc(-c2nc3c(c(NCCn4ccnn4)n2)CCNCC3)ccn1`, where the note is “30 µM, 30.03 µM”, the “Percent Effect” value is reported as -15.86%.

In the case of `Cl.NC1CCc2nc(-c3ccncc3)nc(Nc3cccc(F)c3)c2C1` (stereo not given), where the note is “30.3 µM, […]”, the “Percent Effect” value was determined as 99.62%. Take `CC(Nc1nc(-c2ccncc2)nc2c1CCNC2)c1ccccc1` (stereo not given): the “Percent Effect” value (30 µM, 30.03 µM) is on record as -57.19%. For the molecule `CCOCCNc1nc(-c2ccncc2)nc2c1CCNCC2`, the “Percent Effect” value (30.3 µM, […]) is listed as -307.1%. As to `O=C(Nc1cccc(F)c1)NC1CCN(Cc2ccncc2)CC1`, the “Percent Effect” value (30.3 µM, […]) is -25.17%. For the molecule `CS(=O)(=O)NCc1ncn2c1CN(Cc1cccs1)CCC2.O=C(O)C(F)(F)F.O=C(O)C(F)(F)F`, the “Percent Effect” value (30 µM, 30.03 µM) came out at 32.32%. Still for that read-out and setting: the result for `Cc1c(C(=O)NCCC(=O)N2CCOCC2)sc2ccc(F)cc12` reads -29.66%. In the case of `CN1C[C@]2(CC[C@@H](C(=O)O)CC2)Oc2ccccc2C1=O`, where the note is “30.3 µM, […]”, the “Percent Effect” value is -13.61%. The same measure, in the same setting: the result for `C[C@@H]1CN(C(=O)c2cccs2)C[C@]12CCN(CCN(C)C)C2=O.O=C(O)C(F)(F)F` reads -25.2%. On to `O=C(O)C(F)(F)F.O=C(O)C(F)(F)F.c1nc2n(c1CN1CCCCC1)CCN(C1CCOC1)CC2` (stereo not given), for which the “Percent Effect” value (30 µM, 30.03 µM) was -102.4%.

As for `c1nc2n(c1CN1CCCC1)CCN(C1CCOCC1)CC2`, the “Percent Effect” value (30 µM, 30.03 µM) was 51.58%.

In the case of `c1nc2n(c1CN1CCOCC1)CCN(C1CCOC1)CC2` (stereo not given), the “Percent Effect” value (30 µM, 30.03 µM) is -183.8%. Turning to `Cl.O=C(NCCO)C1(Cc2ccccc2-c2cccnc2)CCOCC1`, the “Percent Effect” value (30.3 µM, […]) is given as -4.855%.

Regarding `COC1COC2(CCN(Cc3ccc4c(c3)OCO4)CC2)C1.O=C(O)C(F)(F)F` (stereo not given), the “Percent Effect” value (30.3 µM, […]) was -15.29%. The same measure, in the same setting: then `Br.Cc1ncc(C(=O)N2CCOC(C(=O)N3CCCCCC3)C2)c(C)n1` (stereo not given), with -22.96%. Turning to `Cn1ccc2c(C(=O)NCCCN3CCCC3)cccc21`, the “Percent Effect” value (30 µM, 30.03 µM) was -4.832%. On to `O=C(NCCCN1CCCC1=O)c1ccc(-n2ccc3ccccc32)s1`, for which, where the note is “30 µM, 30.03 µM”, the “Percent Effect” value was determined as 23.58%. The same measure, in the same setting: the result for `CCN(CC)CCNC(=O)c1ccc(-n2ccc3ccccc32)s1` reads -12.39%; that for `O=C(NCCCN1CCCCC1)c1ccc(-n2ccc3ccccc32)s1`, 80.76%; that for `O=C(NCCN1CCOCC1)c1ccc(-n2ccc3ccccc32)s1`, 63.33%. `O=C(NCCCN1CCOCC1)c1ccc(-n2ccc3ccccc32)s1`: under “30 µM, 30.03 µM”, the “Percent Effect” value was -4.421%.
